Assay results as given in PubChem BioAssay AID1619 (SRMLSC, 2009).
The whole screen tested about 220,000 compounds, of which about 830 (0.38%) were called active.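 How the source made its calls: active means compound inhibiting the enzyme by more than half at any dose during confirmatory dose-response retesting; inconclusive means strong single-dose inhibitors picked by rank but not retested; inactive means the rest.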 Not all results are given here. Results with a measured potency or affinity are listed apart.

biological target: Leucine aminopeptidase (Plasmodium falciparum (isolate 3D7)) (UniProt Q8IL11); assay: P. falciparum M17LAP inhibitors, primary screen, biochemical, fluorogenic H-Leu-NHMec substrate, 1536-well (AID 1619); conditions: recombinant M17LAP, H-Leu-NHMec fluorogenic kinetic assay; at 30 µM; stronger effect = higher value;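 further: plate controls were full reaction with DMSO carrier for no effect and no enzyme background for full effect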
Sequence (Q8IL11 whole entry, looked up): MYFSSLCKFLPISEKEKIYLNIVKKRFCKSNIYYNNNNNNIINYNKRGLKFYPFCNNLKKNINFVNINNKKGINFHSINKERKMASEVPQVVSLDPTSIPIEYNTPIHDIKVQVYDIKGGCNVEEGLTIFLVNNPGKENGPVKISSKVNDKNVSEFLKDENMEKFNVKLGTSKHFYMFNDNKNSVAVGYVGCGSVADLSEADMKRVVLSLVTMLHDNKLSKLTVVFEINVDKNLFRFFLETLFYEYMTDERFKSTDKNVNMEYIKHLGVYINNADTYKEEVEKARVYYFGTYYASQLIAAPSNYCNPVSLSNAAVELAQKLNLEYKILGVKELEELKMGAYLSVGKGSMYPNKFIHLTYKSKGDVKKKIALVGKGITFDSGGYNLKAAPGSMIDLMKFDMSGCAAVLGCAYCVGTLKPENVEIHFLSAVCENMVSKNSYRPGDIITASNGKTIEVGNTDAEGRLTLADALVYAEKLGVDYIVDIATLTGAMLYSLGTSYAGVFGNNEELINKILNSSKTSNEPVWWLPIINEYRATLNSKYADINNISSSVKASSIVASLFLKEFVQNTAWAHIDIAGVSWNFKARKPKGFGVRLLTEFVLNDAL

inhibition, inactive:
Cn1c(CC(=O)c2ccc(Br)cc2)[n+](C)c2ccccc21 2.42%, Nc1nc(CSc2ncn[nH]2)nc(Nc2ccc(F)cc2)n1 -4.26%, O=S(=O)(c1ccc2c(c1)OCCO2)N1CCC(n2nnc3cc(F)ccc32)CC1 4.13%, CC1(C)CC(=O)c2sc(NS(=O)(=O)c3ccc(Br)cc3)nc2C1 18.8%, CC1(C)CC(=O)c2sc(NS(=O)(=O)c3ccc(F)cc3)nc2C1 48.1%, c1ccc(-c2nc3nc4ccccc4nc3n2Cc2ccco2)cc1 1.08%, COc1ccc(-c2noc(CCCC(=O)N3CCOCC3)n2)cc1 -3.55%, CCOc1cc(/C=N/N=C2/NC(=O)C(CC(=O)O)S2)ccc1OCc1ccc(Cl)cc1 (stereo not given) 5.31%, COc1cc(/C=N/N=C2/NC(=O)C(CC(=O)O)S2)ccc1OCc1ccc(Cl)cc1 (stereo not given) 23.2%, CCOc1ccc2[nH]c(=O)c(CN(CCO)C(=O)CC)cc2c1 -5.26%, Nc1c(C(=O)c2ccccc2)oc2ccc(Br)cc12 -7.77%, COC(=O)c1oc2ccc(Br)cc2c1NC(=O)c1ccccc1 14.5%, C=CCNCCOc1c(C)cc(C)cc1Cl 20.1%, CC1(C(=O)OCC(=O)Nc2ccccc2)CC1(Cl)Cl (stereo not given) 1.25%, CCN(C(=O)Cn1cnc2cc([N+](=O)[O-])ccc2c1=O)C1CCS(=O)(=O)C1 (stereo not given) 12.2%, Cc1ccc(-c2nc(N=Nc3ccc(O)cc3)n[nH]2)cc1 12.9%, Oc1ccc(-c2cccc(-c3ccc(O)cc3)n2)cc1 1.28%, O=C(O)c1ccc(N2C(=O)CC(N3C(=O)/C(=C/c4ccc(Cl)cc4)SC3=S)C2=O)cc1 (stereo not given) 6.02%, CCOc1ccc(/C=C2\SC(=S)N(CCC(=O)O)C2=O)cc1 6.65%, Cc1ccc(NC(=O)/C=C/c2ccco2)nc1 11.5%, O=C(Nc1ccccc1N1CCCC1)c1ccc([N+](=O)[O-])cc1Cl 9.68%, CCCCN1C(=O)/C(=C/C=C2\SCCN2C)SC1=S -4.21%, CCN1C(=O)/C(=C/C=C2/SCCN2C)SC1=S -8.41%, Cc1ccc(S(=O)(=O)N(CC(=O)Nc2ccccc2C(=O)O)c2ccccc2C)cc1 2.3%, Cc1ccc(S(=O)(=O)N(CC(=O)Nc2ccccc2C(=O)O)c2ccccc2)cc1 4.48%, COc1ccc(N2C(=O)c3ccccc3C2=O)cc1 -7.95%, COc1ccc2sc(C)[n+](C)c2c1 -2.85%, COc1ccc(C(O)(C(=O)NNc2ccc(C)cc2)c2cccs2)cc1 (stereo not given) 15.2%, O=[N+]([O-])c1ccc(-c2cc(-c3ccncc3)nc3ccc4ccccc4c23)cc1 -5.09%, CC1=C(O)C(=O)OC1c1c(Cl)cccc1Cl (stereo not given) -5.75%, CCCCSc1nc(C)[nH]c1[N+](=O)[O-] -54.3%, Cc1ccc(Nc2ncnc3nc[nH]c23)cc1Cl 6.48%, COc1ccccc1Nc1ncnc2nc[nH]c12 38.3%, Cc1ccc(-c2nnc(SCC(=O)N/N=C/c3c(C)nn(-c4ccccc4)c3C)n2-c2ccccc2)cc1 -0.81%, CC(Sc1ccccc1)C(=O)Nc1ccc(S(=O)(=O)N2CCOCC2)cc1 (stereo not given) 11.8%, CC(Sc1ccc(Cl)cc1)C(=O)Nc1ccc(S(=O)(=O)N2CCOCC2)cc1 (stereo not given) 1.19%, CCc1ccccc1NC(=O)C1C(c2ccccc2)C1(Cl)Cl (stereo not given) -8.78%, O=C(Nc1ccccc1NC(=O)c1c(F)c(F)c(F)c(F)c1F)c1c(F)c(F)c(F)c(F)c1F 8.25%, CC(C)N(Cc1nc(-c2ccc3c(c2)OCO3)no1)Cc1nccn1C -7%, CC(C)c1[nH]nc2c1C1(CCN(Cc3ccccc3)CC1)C(C#N)=C(N)O2 30.2%, Cc1[nH]nc2c1C1(CCN(Cc3ccccc3)CC1)C(C#N)=C(N)O2 42.9%, Cc1sc(NC(=O)c2cccc([N+](=O)[O-])c2)c(C(N)=O)c1-c1ccc(C(C)(C)C)cc1 6.91%, Cc1csc(NC(=O)[C@@H]2CCCN2C(=O)c2cccs2)n1 -1.96%, CC1=C(C(=O)OCc2ccccc2)C(c2ccc(Cl)cc2Cl)NC(=O)N1CCCC(=O)O (stereo not given) 0.51%, CC1=C(C(=O)OCc2ccccc2)C(c2ccc(Cl)cc2)NC(=O)N1CCCCCC(=O)O (stereo not given) 47.3%, N#Cc1ccc(C(=O)CSc2n[nH]c(=O)n2Cc2ccco2)cc1 -0.26%, COc1ccc(Cc2nnc(NS(=O)(=O)c3ccccc3)s2)cc1 52.4%, COc1ccc(Cc2nnc(NS(C)(=O)=O)s2)cc1 11.1%, Cc1cccc(Oc2ccc(NC(=O)c3ccccc3C(=O)O)cc2)c1 2.06%, O=C(Nc1cccc(Oc2ccc(C(=O)O)c(C(=O)O)c2)c1)c1ccc(-c2ccccc2)cc1 38.5%, O=C(O)COc1ccc(NC(=O)c2cccs2)cc1 16.1%, COc1ccc(NC(=O)c2cccs2)cc1 -8.71%, CC(=O)Nc1ccccc1N(CC(O)Cn1c2ccccc2c2ccccc21)S(=O)(=O)c1ccc(C)cc1 (stereo not given) 11.1%, CC(=O)CSc1nnc(Cc2ccc3c(c2)OCO3)o1 -2.53%, Cc1ccc(NC(=O)CN2C(=O)N/C(=C/c3ccc(C)s3)C2=O)cc1 -4%, Cc1ccc(NC(=O)CN2C(=O)N/C(=C/c3ccc(C)o3)C2=O)cc1 71.1%, CCn1cc(C(=O)OCC(=O)N2C(C)CCCC2C)c(=O)c2ccc(C)nc21 (stereo not given) 0.44%, CCCSc1nc(O)c(C2OC(=O)c3c2ccc(OC)c3OC)c(=O)n1-c1ccccc1 (stereo not given) 31.4%, CCCCSc1nc(O)c(C2OC(=O)c3c2ccc(OC)c3OC)c(=O)n1C (stereo not given) 44.3%, CCSc1nc(O)c(C2OC(=O)c3c2ccc(OC)c3OC)c(=O)n1CC (stereo not given) 41.4%, CCCCSc1nc(O)c(C2OC(=O)c3c2ccc(OC)c3OC)c(=O)n1-c1ccccc1 (stereo not given) 32%, CC1=CCC2C(=O)N(c3ccc(Br)cc3C)C(=O)C2C1 (stereo not given) -2.62%, COc1cc(C(=O)O)cc(NC(=O)c2cccs2)c1OC 27%, CC(NS(=O)(=O)c1ccccc1)C(c1cccs1)N1CCOCC1 (stereo not given) 3.6%, CCOc1ncccc1C(=O)OCC(=O)NCc1ccc2c(c1)OCO2 -8.27%, O=C(COC(=O)c1cccc(S(=O)(=O)N2CCOCC2)c1)Nc1ncc(C(F)(F)F)cc1Cl 4.29%, C/C(CC(=O)Nc1cc(C)ccn1)=N\NC(=O)C(=O)Nc1cccc(C)c1 17.6%, C/C(CC(=O)Nc1cc(C)ccn1)=N\NC(=O)c1cccc(C)c1 36.6%, CC(=O)CSc1ncnc2c1cnn2-c1ccccc1 -3.85%, c1ccc(CSc2ncnc3c2cnn3-c2ccccc2)cc1 6.75%, O=C1N/C(=C/c2cccn2-c2ccccc2)C(=O)N1Cc1ccccc1F 2.46%, O=C(O)c1cccc(-n2cccc2/C=C2\NC(=O)N(Cc3ccc(F)cc3)C2=O)c1 14.1%, COc1ccc(C(=O)OCC(=O)Nc2nc3c(F)c(F)c(F)cc3s2)cc1OC -4.12%, CCOc1ccccc1OCC(=O)Nc1nnc(COC)s1 -14%, COc1ccc(-c2cc(=O)[nH]c(=O)[nH]2)cc1 6.04%, COc1cccc(-c2cc(=O)[nH][nH]2)c1 -0.06%, COc1ccc(-c2c[nH]c(=O)[nH]c2=O)cc1OC 7.18%, COc1ccc(-c2cn(-c3cccc(C)c3)c(=O)[nH]2)cc1OC 12.5%, Cn1nc(-c2ccc(NCCO)c([N+](=O)[O-])c2)c2ccccc2c1=O -6.44%, Cc1nn(-c2ccccn2)c(N)c1N=O 13.8%, O=C(CN1C2=NCCCN2c2ccccc21)c1cccs1 -10.1%, CCN1C(=O)/C(=C/c2cccs2)SC1=Nc1ccc(OC)cc1 -1.72%, CC(C)c1ccc(OCC(=O)Nc2cccc(C(=O)Nc3ccccc3C(=O)O)c2)cc1 5.28%, COc1ccc(OCC(=O)Nc2cccc(C(=O)Nc3ccccc3C(=O)O)c2)cc1 37%, Cc1cc2nc(SC(C)C(=O)O)[nH]c2cc1C (stereo not given) 19.5%, CC(Sc1nc2ccccc2[nH]1)C(=O)O (stereo not given) 4.99%, COc1ccc(-n2nc(N)c3c(=O)oc(N(C)C)nc32)cc1 3.39%, Cc1ccc(NC2SC(=O)N(Cc3cccc(C(=O)O)c3)C2=O)c(C)c1 (stereo not given) -1%, COC(=O)c1cccc(CN2C(=O)SC(Nc3ccc(C)cc3)C2=O)c1 (stereo not given) 2.69%, COC(=O)c1cccc(CN2C(=O)SC(Nc3ccccc3)C2=O)c1 (stereo not given) 2.34%, NC(=O)CN(c1ccccc1)C1SC(=O)N(Cc2ccccc2)C1=O (stereo not given) -3.19%, Cc1ccc(N(CC(N)=O)C2SC(=O)N(Cc3ccccc3)C2=O)cc1 (stereo not given) 8.98%, O=C(O)CN1C(=O)SC(Nc2ccccc2)C1=O (stereo not given) 15.1%, O=C1Nc2ccccc2S/C1=C/c1cccs1 4.97%, CCCCCCOc1cccc(N)c1 -6.2%
